Test results as given in PubChem BioAssay.
Inconclusive results are not listed. Active and inactive are the calls of the source.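 How the source made its calls, unless noted: active means response below a set limit, under 55% cells CD8-positive and vesicle-bound, and CD8 cells' 90th-percentile brightness under 279; inactive means the rest.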

How the values were obtained:
[1] = yeast TOR pathway RPL19A-GFP modulators, primary screen, cell-based, S. cerevisiae, multiplex flow cytometry (AID 1862; in the data active means percent of DMSO control GFP below about 86%;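 further: lower values mimic rapamycin by blocking the RPL19A rise seen in DMSO cells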); conditions: S. cerevisiae RPL19A-GFP strain, flow cytometry fluorescence, 3 h; at 10 µM; stronger effect = lower value
[2] = modulators of MEP2-GFP levels in yeast, primary screen, S. cerevisiae, multiplex flow cytometry (AID 1867;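 active means GFP response, as percent of the DMSO control, above the screen-wide mean plus 3 SD, about 139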;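 further: median GFP channel fluorescence of barcode-gated MEP2-GFP cells measured by flow cytometry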); conditions: S. cerevisiae MEP2-GFP strain, 3 h, at 10 µM, stronger effect = higher value, 100% means same as DMSO wells
[3] = modulators of CIT2-GFP expression in yeast, primary screen, S. cerevisiae, GFP fusion, multiplex flow cytometry (AID 1870;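 active means percent response above a set limit, the screen-wide mean plus 3 SD, cut at about 130% in these data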;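 further: barcoded CIT2-GFP strain pooled with four other GFP strains with rapamycin as positive control; median GFP fluorescence per well over plate mean of DMSO wells so 100% = DMSO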); conditions: 3 h, at 10 µM, stronger effect = higher value
[4] = modulators of LAP4-GFP expression in yeast, primary screen, S. cerevisiae, multiplex flow cytometry (AID 1873;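 active means GFP signal, as percent of the solvent control, above the screen mean plus 3 SD, about 149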); conditions: 3 h, at 10 µM, stronger effect = higher value
[5] = modulators of AGP1-GFP expression in yeast TOR pathway, primary screen, cell-based, multiplex flow cytometry, S. cerevisiae (AID 1887;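 active means GFP signal above the screen-wide mean plus 3 SD, that is over about 124.5% of the solvent control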;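 further: AGP1-GFP fusion strain of S. cerevisiae within a five-strain barcoded multiplex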); conditions: 3 h, at 10 µM, stronger effect = higher value
[6] = inhibitors of CD8+ T cell-vesicle binding, pilot screen, LFA-1/ICAM-1 modulator project, MLPCN validation set, flow cytometry (AID 2523); conditions: 2C mouse CD8+ T cells, at 7 µM, stronger effect = lower value; double positive events: measured here: CD8+/vesicle+ event percentage;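 on vesicle binding response: mean PE anti-B7-1 fluorescence of CD8+ cells relative to row control; 100% = QL9-loaded vesicles with DMSO vehicle in the same plate row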
[7] = molecular target: Integrin beta-1 (Homo sapiens) + Integrin alpha-4 (Homo sapiens) (UniProt P13612+P05556); experiment: inhibition of HUTS-21 binding to VLA-4, pilot screen, VLA-4 allosteric modulator project, U937 cells, HUTS-21 mAb, flow cytometry, validation set (AID 2674;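 active means inhibition above 50%, about 3 SD of the validation set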;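 further: antibody binding induced by the VLA-4 ligand LDV present at three times its Kd; 0% = LDV ligand with antibody and no compound and 100% = antibody without LDV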); conditions: HUTS-21 LIBS mAb binding, at 6.7 µM, stronger effect = higher value, binding induced by LDV ligand
Sequence of Integrin beta-1 (Homo sapiens) + Integrin alpha-4 (Homo sapiens) (P05556 whole entry, looked up): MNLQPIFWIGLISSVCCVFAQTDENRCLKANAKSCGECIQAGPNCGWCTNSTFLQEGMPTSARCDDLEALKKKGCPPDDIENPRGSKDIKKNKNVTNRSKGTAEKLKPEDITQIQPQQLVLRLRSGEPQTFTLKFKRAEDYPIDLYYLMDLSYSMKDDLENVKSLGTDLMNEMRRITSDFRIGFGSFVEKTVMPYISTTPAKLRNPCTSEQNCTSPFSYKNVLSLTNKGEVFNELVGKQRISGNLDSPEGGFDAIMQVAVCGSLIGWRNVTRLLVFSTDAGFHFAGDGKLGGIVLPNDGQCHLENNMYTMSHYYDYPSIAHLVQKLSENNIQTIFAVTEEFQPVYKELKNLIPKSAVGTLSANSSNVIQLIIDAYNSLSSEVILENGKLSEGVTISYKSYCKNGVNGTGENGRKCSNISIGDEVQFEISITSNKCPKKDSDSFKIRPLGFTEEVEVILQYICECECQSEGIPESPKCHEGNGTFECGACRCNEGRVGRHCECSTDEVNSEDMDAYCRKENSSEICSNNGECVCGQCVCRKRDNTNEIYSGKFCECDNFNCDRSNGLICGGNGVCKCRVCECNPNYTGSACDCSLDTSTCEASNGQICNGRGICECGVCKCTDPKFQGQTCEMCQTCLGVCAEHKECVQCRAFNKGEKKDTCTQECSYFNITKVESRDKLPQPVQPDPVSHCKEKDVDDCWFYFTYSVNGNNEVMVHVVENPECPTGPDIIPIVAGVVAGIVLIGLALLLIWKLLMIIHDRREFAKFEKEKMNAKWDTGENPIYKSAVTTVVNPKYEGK
Sequence of Integrin beta-1 (Homo sapiens) + Integrin alpha-4 (Homo sapiens) (P13612 whole entry, looked up): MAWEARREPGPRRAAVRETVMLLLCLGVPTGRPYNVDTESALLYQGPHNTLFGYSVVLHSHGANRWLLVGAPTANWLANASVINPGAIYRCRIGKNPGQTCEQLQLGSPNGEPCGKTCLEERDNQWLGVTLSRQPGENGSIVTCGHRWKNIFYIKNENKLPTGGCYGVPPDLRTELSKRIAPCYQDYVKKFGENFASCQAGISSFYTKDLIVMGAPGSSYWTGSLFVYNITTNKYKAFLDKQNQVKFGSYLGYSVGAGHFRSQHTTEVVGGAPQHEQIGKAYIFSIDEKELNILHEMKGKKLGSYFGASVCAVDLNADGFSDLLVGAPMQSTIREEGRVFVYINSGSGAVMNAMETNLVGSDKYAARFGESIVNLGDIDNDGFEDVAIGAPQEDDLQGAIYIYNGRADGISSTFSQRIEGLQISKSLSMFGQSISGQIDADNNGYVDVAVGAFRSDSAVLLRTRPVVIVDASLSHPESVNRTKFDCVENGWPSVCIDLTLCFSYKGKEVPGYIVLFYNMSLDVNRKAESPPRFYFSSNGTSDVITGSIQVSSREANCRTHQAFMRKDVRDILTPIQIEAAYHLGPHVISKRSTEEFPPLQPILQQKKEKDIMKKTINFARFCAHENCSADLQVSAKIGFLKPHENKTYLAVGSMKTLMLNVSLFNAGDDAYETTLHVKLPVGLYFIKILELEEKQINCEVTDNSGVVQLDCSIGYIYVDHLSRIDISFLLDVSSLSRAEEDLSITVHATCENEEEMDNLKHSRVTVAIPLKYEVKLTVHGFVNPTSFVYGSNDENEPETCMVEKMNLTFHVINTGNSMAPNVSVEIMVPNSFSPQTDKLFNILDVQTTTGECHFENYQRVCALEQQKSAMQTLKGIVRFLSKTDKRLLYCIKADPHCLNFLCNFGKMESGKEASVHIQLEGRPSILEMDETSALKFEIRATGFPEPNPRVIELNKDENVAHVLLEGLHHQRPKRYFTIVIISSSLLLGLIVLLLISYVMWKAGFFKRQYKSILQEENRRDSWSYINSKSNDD

[8] = superoxide lowering in aged yeast cells, pilot screen, validation compound set (AID 2706;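 active means superoxide response below 65% of plate, a cut near 3 SD across the whole screen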;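 further: yeast exposed to compound for one week at 30 degrees C before staining; 100% = mean of all compound wells on the same plate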); conditions: S. cerevisiae aging, superoxide DHE fluorescence; at 10 µM; stronger effect = lower value
[9] = molecular target: Beta-adrenergic receptor kinase 1 (Homo sapiens) (UniProt P25098); experiment: GRK2 binders displacing RNA aptamer, biochemical, validation, human GRK2, bead flow cytometry (AID 488806;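 active means aptamer binding inhibition above 30%, about 3 SD of noise from non-fluorescent compounds; inactive means inhibition at or below 30%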); conditions: bead-bound GRK2, FAM-aptamer displacement, at 10 µM, stronger effect = higher value
Sequence of Beta-adrenergic receptor kinase 1 (Homo sapiens) (P25098 whole entry, looked up): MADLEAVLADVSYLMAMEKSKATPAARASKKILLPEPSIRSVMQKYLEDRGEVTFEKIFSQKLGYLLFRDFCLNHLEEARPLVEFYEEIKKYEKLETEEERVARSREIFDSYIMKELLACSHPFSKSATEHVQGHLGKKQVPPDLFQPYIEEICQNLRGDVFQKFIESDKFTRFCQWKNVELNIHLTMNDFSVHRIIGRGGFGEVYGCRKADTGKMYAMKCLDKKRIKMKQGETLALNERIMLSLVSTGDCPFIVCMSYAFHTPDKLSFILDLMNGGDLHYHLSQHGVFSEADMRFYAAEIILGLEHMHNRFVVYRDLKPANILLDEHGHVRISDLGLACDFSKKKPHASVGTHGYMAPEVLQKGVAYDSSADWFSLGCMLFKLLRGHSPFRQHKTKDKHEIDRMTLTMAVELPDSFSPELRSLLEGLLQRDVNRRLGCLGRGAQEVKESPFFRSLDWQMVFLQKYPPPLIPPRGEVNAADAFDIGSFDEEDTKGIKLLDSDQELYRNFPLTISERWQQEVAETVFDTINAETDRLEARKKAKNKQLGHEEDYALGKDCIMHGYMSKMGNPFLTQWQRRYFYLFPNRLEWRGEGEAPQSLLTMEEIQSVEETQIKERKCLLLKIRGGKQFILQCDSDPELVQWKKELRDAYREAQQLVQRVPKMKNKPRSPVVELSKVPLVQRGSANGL

[10] = molecular target: Beta-2 adrenergic receptor (Homo sapiens) (UniProt P07550); experiment: beta2AR agonists driving receptor internalization, pilot screen, cell-based, FAP fluorogen, flow cytometry, validation set (AID 504459;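 active means percent response above 42, roughly 3 SD of non-fluorescent test compounds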;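 further: agonist-driven loss of surface beta2AR via internalization measured by FAP dye flow cytometry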); conditions: Am2.2-beta2AR cells, FAP surface receptor flow cytometry; at 10 µM; stronger effect = higher value
Sequence of Beta-2 adrenergic receptor (Homo sapiens) (P07550 whole entry, looked up): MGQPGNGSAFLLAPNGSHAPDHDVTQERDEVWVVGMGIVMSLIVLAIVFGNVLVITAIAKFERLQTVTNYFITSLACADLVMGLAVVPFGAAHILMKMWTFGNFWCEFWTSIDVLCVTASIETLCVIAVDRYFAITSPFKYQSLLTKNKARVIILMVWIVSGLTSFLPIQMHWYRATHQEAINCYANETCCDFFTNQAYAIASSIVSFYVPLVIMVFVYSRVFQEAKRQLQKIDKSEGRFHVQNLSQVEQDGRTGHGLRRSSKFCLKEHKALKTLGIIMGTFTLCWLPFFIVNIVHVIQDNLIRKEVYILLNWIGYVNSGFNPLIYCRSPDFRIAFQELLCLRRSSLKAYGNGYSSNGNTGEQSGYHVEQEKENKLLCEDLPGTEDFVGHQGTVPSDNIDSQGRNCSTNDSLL

[11] = molecular target: AP-2 complex subunit beta (Homo sapiens) (UniProt P63010); experiment: inhibitors of arrestin peptide binding to AP2, pilot screen, biochemical, validation set, GST-AP2 beads, flow cytometry (AID 504541;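 active means inhibition above 54%, about 3 SD of non-fluorescent compounds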;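 further: AP2 carries R879A mutation and is captured from E. coli lysate; bead-bound FITC arrestin peptide fluorescence measuring arrestin peptide binding to AP2; 0% = DMSO wells and 100% = excess unlabeled arrestin peptide control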); conditions: FITC arrestin peptide, at 10 µM, stronger effect = higher value, AP2 beta2 appendage fragment, R879A mutant
Sequence of AP-2 complex subunit beta (Homo sapiens) (P63010 whole entry, looked up, the tested form may be a part, one chain of several): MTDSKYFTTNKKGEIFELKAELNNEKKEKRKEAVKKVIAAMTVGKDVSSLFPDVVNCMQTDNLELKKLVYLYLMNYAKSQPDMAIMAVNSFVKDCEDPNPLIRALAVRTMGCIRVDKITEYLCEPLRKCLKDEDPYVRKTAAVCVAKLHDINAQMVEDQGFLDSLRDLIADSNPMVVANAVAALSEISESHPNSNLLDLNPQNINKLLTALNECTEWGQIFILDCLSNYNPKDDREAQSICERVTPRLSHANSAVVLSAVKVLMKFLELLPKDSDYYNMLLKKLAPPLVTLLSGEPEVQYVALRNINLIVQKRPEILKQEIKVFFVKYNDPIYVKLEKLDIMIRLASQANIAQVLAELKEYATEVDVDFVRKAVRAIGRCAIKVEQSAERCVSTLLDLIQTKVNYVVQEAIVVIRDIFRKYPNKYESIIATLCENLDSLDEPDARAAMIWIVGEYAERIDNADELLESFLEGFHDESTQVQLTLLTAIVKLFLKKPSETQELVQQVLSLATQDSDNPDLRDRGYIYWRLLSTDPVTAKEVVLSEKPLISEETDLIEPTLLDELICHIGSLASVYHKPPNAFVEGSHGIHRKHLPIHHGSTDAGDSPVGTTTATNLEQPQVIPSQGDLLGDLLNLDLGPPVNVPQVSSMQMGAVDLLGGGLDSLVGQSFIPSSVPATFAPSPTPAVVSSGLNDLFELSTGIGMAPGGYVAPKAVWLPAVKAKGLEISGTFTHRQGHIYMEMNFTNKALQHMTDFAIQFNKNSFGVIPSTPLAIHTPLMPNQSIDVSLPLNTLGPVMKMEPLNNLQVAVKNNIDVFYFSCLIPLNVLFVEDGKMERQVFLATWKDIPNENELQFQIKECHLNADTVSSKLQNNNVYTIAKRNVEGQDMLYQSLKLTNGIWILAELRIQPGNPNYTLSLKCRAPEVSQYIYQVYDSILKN

[12] = yeast V-ATPase proton transport modulators, S. cerevisiae, pHLuorin, HTS validation (AID 504600; in the data active means response above about 15%;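 further: plate controls were DMSO for no effect and reference compound for full effect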); conditions: S. cerevisiae pHLuorin cytosolic pH, at 10 µM, stronger effect = higher value
[13] = test system: anti-desmoglein-3 scFv antibody binding to human DSG3; experiment: inhibitors of anti-DSG3 scFv binding to DSG3, pilot screen, biochemical, validation compound set, bead-based, flow cytometry (AID 588368;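 active means binding below the plate cutoff, the plate median minus 3 SD, with a reading above zero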;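 further: signal is the median channel fluorescence of bead-bound GFP antibody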); conditions: Protein G beads, DSG3-Fc, scFv-GFP binding, at 10 µM, stronger effect = lower value
[14] = inhibitors of fungal efflux pumps CDR1, CDR2, MDR1, pilot screen, validation compound set, multiplex, phenotypic (AID 588506;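 active means efflux inhibition above 0.42, the validation set average plus 4 SD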;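 further: Nile Red retained in cells so higher fluorescence means more efflux inhibition; 0 = negative control wells and 1 = enniatin B 25 µM full block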); conditions: S. cerevisiae pump-expressing triplex, Nile Red efflux flow cytometry; at 10 µM; stronger effect = higher value; the pumps come from Candida albicans
[15] = molecular target: ATP-binding cassette sub-family B member 6 (Homo sapiens) (UniProt Q9NP58); experiment: ABCB6 transporter inhibitors, pilot screen, K562-ABCB6 cells, flow cytometry, validation set (AID 588550;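 active means inhibition above the screen-wide mean plus 3 SD, about 51%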;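 further: 0% = DMSO wells and 100% = benzethonium chloride 70 µM positive control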); conditions: K562-ABCB6 porphyrin accumulation, 1 h, at 10 µM, stronger effect = higher value
Sequence of ATP-binding cassette sub-family B member 6 (Homo sapiens) (Q9NP58 whole entry, looked up): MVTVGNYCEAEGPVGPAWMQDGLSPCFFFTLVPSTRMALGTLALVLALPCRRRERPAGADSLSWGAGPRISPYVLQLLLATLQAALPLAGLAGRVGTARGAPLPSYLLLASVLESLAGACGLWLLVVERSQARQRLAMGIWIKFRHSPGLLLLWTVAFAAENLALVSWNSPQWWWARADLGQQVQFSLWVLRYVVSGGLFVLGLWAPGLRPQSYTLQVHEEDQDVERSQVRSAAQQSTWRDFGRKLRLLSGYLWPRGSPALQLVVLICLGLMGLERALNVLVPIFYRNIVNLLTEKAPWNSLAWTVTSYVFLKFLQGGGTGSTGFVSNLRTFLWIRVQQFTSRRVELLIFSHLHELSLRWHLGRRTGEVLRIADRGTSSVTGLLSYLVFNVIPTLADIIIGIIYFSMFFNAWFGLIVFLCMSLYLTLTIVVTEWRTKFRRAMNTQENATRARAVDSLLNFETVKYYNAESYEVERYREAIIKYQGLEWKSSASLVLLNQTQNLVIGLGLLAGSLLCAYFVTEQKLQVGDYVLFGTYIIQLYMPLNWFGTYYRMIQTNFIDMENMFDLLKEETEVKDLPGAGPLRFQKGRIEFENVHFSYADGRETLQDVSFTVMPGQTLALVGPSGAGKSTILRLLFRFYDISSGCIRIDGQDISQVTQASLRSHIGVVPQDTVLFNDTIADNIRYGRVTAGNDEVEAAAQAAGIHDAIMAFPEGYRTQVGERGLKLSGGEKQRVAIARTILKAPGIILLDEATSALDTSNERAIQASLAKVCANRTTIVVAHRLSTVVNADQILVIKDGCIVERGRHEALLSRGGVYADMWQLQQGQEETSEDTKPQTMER

[16] = promoters of myeloid differentiation in arrested cells, primary screen, cell-based, GFP/MAC1 double positive, flow cytometry, validation set (AID 588685;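 active means differentiation response of at least 50%, scaled between solvent and reference control, from cells with both markers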;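 further: compound exposure lasts four days before antibody staining and flow analysis; 0% = DMSO wells and 100% = 5 µM fulvestrant positive control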); conditions: ER-HoxA9 marrow cells, stronger effect = higher value, normalized: vehicle 0, fulvestrant 100

Row | Structure (SMILES) | percent of DMSO control GFP [1] | GFP response vs DMSO [2] | percent response of DMSO control [3] | GFP response vs DMSO [4] | GFP response, % of DMSO [5] | double positive events [6] | vesicle binding response [6] | inhibition [7] | superoxide response (% of plate) [8] | aptamer binding inhibition [9] | response [10] | inhibition [11] | response [12] | binding (% of control) [13] | efflux inhibition (fraction of control) [14] | inhibition [15] | differentiation response [16]
1 | COc1ccccc1N=CC1=C(O)CC(c2ccccc2)CC1=O (stereo not drawn) | 92.6% (inactive) | 111% (inactive) | 96.6% (inactive) | 82.5% (inactive) | 88.9% (inactive) | 64.4% | 153% (inactive) | -36.2% (inactive) | 95.6% (inactive) | 2% (inactive) | 1.28% (inactive) | -4.2% (inactive) | 4.13% (inactive) | 103% (inactive) | -0.24 (inactive) | 12% (inactive) | 2.46% (inactive)
2 | CCOc1ccc2ccccc2c1CNc1nnnn1C | 102% (inactive) | 103% (inactive) | 107% (inactive) | 94% (inactive) | 96.2% (inactive) | 65.8% | 1400% (inactive) | 18.2% (inactive) | 91% (inactive) | 3% (inactive) | -8.39% (inactive) | -1.6% (inactive) | 1.46% (inactive) | 98.4% (inactive) | 0.05 (inactive) | 8% (inactive) | 13.9% (inactive)
3 | COC(=O)c1[nH]c(=O)c2ccccc2c1O | 101% (inactive) | 95.2% (inactive) | 101% (inactive) | 110% (inactive) | 100% (inactive) | 62.3% | 159% (inactive) | 0.94% (inactive) | 104% (inactive) | 1% (inactive) | -13.2% (inactive) | -7.21% (inactive) | 2.12% (inactive) | 101% (inactive) | 0.01 (inactive) | 109% (active) | 18.4% (inactive)
4 | O=C(Oc1ccc2c3c(c(=O)oc2c1)CCCC3)c1ccco1 | 101% (inactive) | 101% (inactive) | 96% (inactive) | 102% (inactive) | 85% (inactive) | 62.5% | 126% (inactive) | -6.04% (inactive) | 99.3% (inactive) | 5% (inactive) | 5.57% (inactive) | 11.5% (inactive) | 0.75% (inactive) | 96.5% (inactive) | 0.62 (active) | 6% (inactive) | -5.68% (inactive)
5 | CSc1ccc(CN2CCN(CCC(C)C)C(CCO)C2)cc1 (stereo not drawn) | 101% (inactive) | 106% (inactive) | 109% (inactive) | 117% (inactive) | 131% (active) | 61.2% | 199% (inactive) | 4.84% (inactive) | 91.4% (inactive) | -1% (inactive) | -11.6% (inactive) | -9.19% (inactive) | 2.63% (inactive) | 102% (inactive) | -0.09 (inactive) | 0% (inactive) | -5.97% (inactive)
6 | CCCC(=O)Nc1ncnc2c1ncn2[C@@H]1O[C@@H]2COP(=O)(O)O[C@H]2[C@H]1OC(=O)CCC | 97.7% (inactive) | 130% (inactive) | 97.9% (inactive) | 96.3% (inactive) | 94.7% (inactive) | 61% | 131% (inactive) | 4.52% (inactive) | 96.8% (inactive) | 3% (inactive) | -6.04% (inactive) | -3.95% (inactive) | 1.56% (inactive) | 98.3% (inactive) | -0.06 (inactive) | 7% (inactive) | 5.73% (inactive)
7 | CC(=O)NS(=O)(=O)c1ccc(N)cc1 | 98.6% (inactive) | 101% (inactive) | 97% (inactive) | 101% (inactive) | 104% (inactive) | 62.3% | 335% (inactive) | 0.59% (inactive) | 101% (inactive) | 2% (inactive) | -16.2% (inactive) | -0.64% (inactive) | 0.06% (inactive) | 103% (inactive) | 0.04 (inactive) | 5% (inactive) | -3.02% (inactive)
8 | O=C(/C=C/c1ccc(F)cc1)NC(=S)N1CCCCC1c1cccnc1 (stereo not drawn) | 103% (inactive) | 106% (inactive) | 112% (inactive) | 117% (inactive) | 112% (inactive) | 56.7% | 165% (inactive) | -3.67% (inactive) | 92.2% (inactive) | 82% (active) | -15.6% (inactive) | 1.74% (inactive) | 5.24% (inactive) | 104% (inactive) | -0.13 (inactive) | -5% (inactive) | -4.99% (inactive)
9 | C=CCn1c(N2CCCCCC2)nc2c1c(=O)n(C)c(=O)n2C | 97.6% (inactive) | 97.6% (inactive) | 95.7% (inactive) | 104% (inactive) | 114% (inactive) | 63.5% | 220% (inactive) | 7.4% (inactive) | 112% (inactive) | 3% (inactive) | -47.3% (inactive) | -11.7% (inactive) | 0.52% (inactive) | 95.9% (inactive) | 0.17 (inactive) | 7% (inactive) | -11.9% (inactive)
